Among all 69,000 compounds or so, about 8,600 (12%) showed an effect of 50% or more. The sample holds strong results, similar compounds and a random draw of the others, so the mix is not that of the screen.

This assay deals with Plasmodium berghei. In words: Screen against P. berghei liver stage (PbLuc), transformed with Luciferase, at 10uM. Format: functional, HepG2. The settings on record: tested at 10 uM.
For the molecule `CC1COCCN1Cc1nc(-c2cccs2)no1` (centres undefined), the INHIBITION was 22.9%.
On to `Cc1cc(NC(=O)CN(CC2CCOC2)C2CC2)no1` (centres undefined), for which the INHIBITION is on record as 21.5%.
As to `Cc1ccc(-c2noc(C(C)(C)NS(C)(=O)=O)n2)cc1F`, the INHIBITION was 15.4%.
The figure for `CNC(=O)C1CN(C(=O)c2ccncc2)CCN(S(C)(=O)=O)C1` (centres undefined) is 7.7%; for `COCc1noc(-c2ccc(N3CCCC3c3ccc(F)cc3)nc2)n1` (centres undefined) it is 18.5%; for `O=C1[C@@H]2CC[C@@H](CN(Cc3ccccc3OC(F)F)C2)N1CC1CC1` it is 18.5%.
Consider `CCC(=O)Nc1ccc2c(c1)C1(CCOCC1)CN2CCF`, for which the INHIBITION came out at 10.4%.
The figure for `COc1cccc(-c2ccc(CNC(=O)c3ccc(=O)n(C)c3)cc2)c1` is 72.3%; for `O=C(CN1CCC(c2nnc(C(F)(F)F)o2)CC1)NCc1ccccc1` it is -3.48%.
With `CS(=O)(=O)N1C[C@H]2CNC[C@@]2(C(=O)NCCCc2ccccc2)C1`, the INHIBITION stood at 73.5%.
The figure for `O=C(NCC1CCCO1)c1cc(Sc2ncccn2)ccn1` (centres undefined) is 32.8%; for `Cc1nc2c(s1)C(N(C)C(=O)NCCCC(C)(C)CO)CCC2` (centres undefined) it is 3.67%.
Consider `O=C(Nc1ccccc1)c1cc2n(n1)CCCN(C(=O)N1CCCC1)C2`, for which the INHIBITION is recorded as 35%.
Turning to `CCCN1CCC(c2nc3ccc(-c4ccncc4)cn3n2)CC1`, the INHIBITION was 16.8%.
As for `CS(=O)(=O)N1Cc2nccn2CC(CNC(=O)c2cccnc2)C1` (centres undefined), the INHIBITION turned out to be 2.79%.
The figure for `CC(C)(CN1CCC(Cc2ccc(CO)cc2)C1)N1CCOCC1` (centres undefined) is 23.5%.
As for `O=C(c1cc(F)ccc1O)N1CCN(C(=O)C2CCC2)CC1`, the INHIBITION is recorded as 6.11%.
For `Cc1cc(C)nc(N2CCN(C(=O)c3ccc(C4CCCO4)s3)CC2)n1` (centres undefined), the INHIBITION is listed as 36.8%.
The figure for `CCN(Cc1cnc(C)cn1)C1CCN(c2ccccc2)C1=O` (centres undefined) is 15.2%; for `Cc1cccc(NC(=O)Cn2nc3ccccn3c2=O)c1C` it is -7.35%; for `C[C@H]1CN(Cc2cccc(F)c2)C[C@@]12CCN(CC(=O)N(C)C)C2=O` it is 19.8%.
Take `COc1cccn(CC(=O)N2CCCC3(CCOCC3)C2)c1=O`: the INHIBITION is given as 40.9%.
As to `O=C1NCCN2CCN(C(=O)NCCc3ccccc3)CC12` (centres undefined), the INHIBITION worked out at 61.1%.
As to `CC(NC(=O)NCCn1ccnc1)c1ccc2c(c1)OCCCO2` (centres undefined), the INHIBITION is on record as -9.37%.
Consider `NC(=O)N1CCC2(CCN(C(=O)c3cccnc3)CC2)C1`, for which the INHIBITION was 86.5%.
The figure for `O=C(c1cnccn1)N1CCc2onc(CN3CCOCC3)c2C1` is 45.5%; for `O=C(NCC1CC1)[C@@H]1CCO[C@@H]2CCN(Cc3ccco3)C[C@H]21` it is -22.8%; for `CCOC(=O)c1ccc(S(=O)(=O)NCC(CC)N2CCCC2)cc1` (centres undefined) it is -9.2%.
Take `O=C(c1ccc[nH]1)N1CCCn2c(CN3CCCCC3)nnc2C1`: the INHIBITION was determined as 42.1%.
As for `CN(C)C(=O)CS(=O)(=O)Cc1cc(Cl)c2c(c1)OCCCO2`, the INHIBITION is reported as 21.8%.
For `O=C(c1cccc(-n2cccn2)c1)N1CCCOC(CN2CCCC2)C1` (centres undefined), the INHIBITION is 13.7%.
Take `Cc1ccc(C)c(CN(C)Cc2nnc3ccccn23)c1`: the INHIBITION was 9.45%.
For `Fc1cnc(N2CCN3C[C@H](Oc4cncnc4)C[C@H]3C2)nc1`, the INHIBITION is 56.4%.
As to `Cc1ccccc1C(C(=O)N(C)CCc1cnn(C)c1)N(C)C` (centres undefined), the INHIBITION turned out to be 31.7%.
The figure for `Cc1csc2ncc(-c3ccnc(N4CCC[C@H](C(N)=O)C4)n3)c(=O)n12` is 64.9%; for `COCCNCC1(O)CCCN(Cc2ccc(F)c(F)c2)C1=O` (centres undefined) it is 6.65%; for `Cc1ccnc(C2CCN(c3ccnc(C)n3)C2)n1` (centres undefined) it is 10.9%.
The figure for `O=c1[nH]nc2c(S(=O)(=O)N3CCCCCC3)cccn12` is -15.2%; for `O=C(c1ccc(-c2ccccc2)[nH]c1=O)N1CCN(C2CC2)CC1` it is 32.8%; for `COC[C@@]12CCO[C@@H]1CCN(C(=O)C1CCOCC1)C2` it is 13.1%.
For the molecule `c1cnc(NCc2nnn3c2CN(Cc2ccco2)CCC3)nc1`, the INHIBITION is on record as -11.6%.
In the case of `COC(=O)c1ccn(COc2ccccc2Cl)n1`, the INHIBITION was found to be -15.5%.
Consider `CC(=O)NCCCNC(=O)Nc1ccccc1-n1nc(C)cc1C`, for which the INHIBITION is 9.06%.
On to `CC(C)n1cc(CN2CCCN(C(=O)CC3CCCO3)CC2)cn1` (centres undefined), for which the INHIBITION is -4.94%.
The figure for `CC(C)[C@H]1CN(C2Cc3ccccc3C2)C[C@@H]1NS(C)(=O)=O` is 55%; for `Cc1ncnc2c1CCN(C(=O)N(C)C)CC2` it is 80.1%; for `COc1ccccc1CN1CCCC2(Cc3ccccc3CNC2=O)C1` (centres undefined) it is 11%.
As for `c1ccc(CCN2CCCC2c2ccnc(Nc3cnccn3)n2)cc1` (centres undefined), the INHIBITION is 25.8%.
The figure for `CCOC(=O)CNC(=O)NCc1cc(C)n(-c2ccc(OC)cc2)c1C` is 21.7%; for `CC(=O)N1CCC(Cc2cnc(-c3c(C)nn(C)c3C)cn2)CC1` it is -26.2%; for `O=C1NC2(CCc3ccccc31)CCN(C(=O)c1cccnc1)C2` (centres undefined) it is 12.085%.
With `NC(=O)c1c(NC(=O)C2CCCO2)sc2c1CCc1ccccc1-2` (centres undefined), the INHIBITION worked out at -57.9%.
In the case of `COc1cccc(CN2CCN(c3noc(C(C)C)n3)CC2)c1F`, the INHIBITION is reported as -21.8%.
On to `CCCC(=O)NCC(Cc1cccc(F)c1)N1CCCC1=O` (centres undefined), for which the INHIBITION came out at 8.31%.
The figure for `O=C(CC1CCN(c2ncnc3ccccc23)CC1)N1CCCC1` is 53.2%; for `O=C(Nc1ccncc1)NC1CCN(c2ccccc2OC(F)F)C1` (centres undefined) it is 79%.
Take `Cc1cc(C)n(CC2CCCN2Cc2nc(N)c3ccccc3n2)n1` (centres undefined): the INHIBITION turned out to be 37.9%.
The figure for `CCC(NC(=O)C1CCN(S(C)(=O)=O)CC1)c1ccc(C)cc1` (centres undefined) is 33%; for `CCC(=O)N1Cc2nccn2CC(CN(C)Cc2cccnc2)C1` (centres undefined) it is 39.2%; for `CC(C)c1nnsc1CNC(=O)C1CCN(C(=O)C2CCC2)CC1` it is 44.6%.
For the molecule `O=C(C1CC1)N1CCC(c2nc(O)c3c(n2)CCN(C2CCCC2)C3)C1` (centres undefined), the INHIBITION turned out to be 22.7%.
For the molecule `CCc1noc(C(C)N2CCN(S(=O)(=O)N3CCCC3)CC2)n1` (centres undefined), the INHIBITION was -11.4%.
Take `Cc1csc(CN2CC[C@H]3O[C@H](C(=O)Nc4cccnc4)CC[C@H]32)n1`: the INHIBITION is on record as 81.5%.
The figure for `Cn1ccc(-c2cc(C(=O)N3CCCCC3)c3ccccn23)n1` is 49.4%; for `N#Cc1cccc(CN2C[C@H](OCC3CCOCC3)[C@H]3COC[C@H]32)c1` it is 19.5%.
Consider `O=C(NCc1ccccc1)N1Cc2nc(COCC3CC3)oc2C1`, for which the INHIBITION was found to be 44.2%.
The figure for `CCOC1COC2(CCN(Cc3ccc(C)cc3)CC2)C1` (centres undefined) is 17.4%; for `COc1ccc(-n2cnnc2CC2CCNCC2)cc1` it is 65.7%.
As for `O=C(Cn1ccc2ccccc21)NC[C@@H]1CCCN2CCCC[C@H]12`, the INHIBITION worked out at 23.5%.
